# Measured values published in PubChem BioAssay (NCI).
# Values joined by “and” are separate entries in the source; they are usually repeats but may differ in a detail not shown here. Identical values can stand only once. Compounds without any hit were thinned out: in the full panel of roughly 83,000, 20% have a hit.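 Single-dose data. Exposure time 48 hours. Values below 10 considered active.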 Unmarked numbers belong to inactive results. Active and inactive are the calls of the source.
# System: MOLT-4 leukemia
# Assay: NCI-60 one-dose screen, 48 h (100 = growth as untreated, 0 = no growth, -100 = all killed)
# Settings: 10 µM unless noted
row,SMILES,growth
1,COc1ccc(N)cc1N,163%
2,CC1OC(=O)C(C(C)C)NC(=O)C(C(C)C)OC(=O)C(C(C)C)NC(=O)C(C)OC(=O)C(C(C)C)NC(=O)C(C(C)C)OC(=O)C(C(C)C)NC(=O)C(C)OC(=O)C(C(C)C)NC(=O)C(C(C)C)OC(=O)C(C(C)C)NC1=O (stereo unspecified),-26.4% (active)
3,C[C@H](O)CCC(=O)c1ccoc1,98.2%
4,O=CC1(c2ccccc2)CCN(Cc2ccccc2)CC1,99.4%
5,CC1=CC(=O)CCC12CCOC2=O (stereo unspecified),107%
6,CCC1CCC(=O)O1 (stereo unspecified),98.3% and 116%
7,CN(C)C(=S)SSC(=S)N(C)C,92.3%
8,ClC1OC(Cl)(Cl)C(Cl)(Cl)OC1(Cl)Cl (stereo unspecified),97.1%
9,COc1ccc(N)cc1OC,112%

# System: SR leukemia
# Assay: as above
# Settings: 10 µM unless noted
row,SMILES,growth
1,CN(C)c1ccc(C=C2C(=O)NC(=O)NC2=O)cc1,107%
2,CC1=C2[C@H]3OC(=O)[C@@H](C)[C@@H]3CC[C@@]2(C)C=CC1=O,114%
3,O=[N+]([O-])c1ccc2scc3c4ccccc4nc-3c2c1,15.9%
4,Cc1cc(NC(=O)NCCCOc2ccc(N3C(N)=NC(N)=NC3(C)C)cc2Cl)ccc1S(=O)(=O)F,22.4%
5,Nc1nc(=S)nc(N)[nH]1,71.3%
6,O=C(O)C1C(C(=O)O)C2(Cl)C(Cl)=C(Cl)C1(Cl)C2(Cl)Cl (stereo unspecified),104% and 118%
7,O=[N+]([O-])c1cc(Br)c(O)c(Br)c1,102%
8,Cc1cc(Br)c([N+](=O)[O-])cc1[N+](=O)[O-],40.4%
9,CCOC(=O)C1C(C=C(C)C)C1(C)C (stereo unspecified),99.7%
10,N[C@@H](CCC(=O)CCl)C(=O)O,71.3% [20 µM]
11,Oc1ccc(O)c(Cl)c1,70.4% and 94.5%
12,N#CC(C#N)=C(C#N)C#N,105%
13,CC(C)CCC1C(=O)NC(=O)NC1=O,93.5%
14,CC1OC(=O)C(C(C)C)NC(=O)C(C(C)C)OC(=O)C(C(C)C)NC(=O)C(C)OC(=O)C(C(C)C)NC(=O)C(C(C)C)OC(=O)C(C(C)C)NC(=O)C(C)OC(=O)C(C(C)C)NC(=O)C(C(C)C)OC(=O)C(C(C)C)NC1=O (stereo unspecified),-14.6% (active)
15,CCCCCCCCCCCCCCCCCC1OCC(COC(=O)O[C@@H](C(=O)O[C@H]2C[C@@]3(O)[C@@H](OC(=O)c4ccccc4)[C@@H]4[C@]5(OC(C)=O)CO[C@@H]5C[C@H](O)[C@@]4(C)C(=O)[C@H](OC(C)=O)C(=C2C)C3(C)C)[C@@H](NC(=O)c2ccccc2)c2ccccc2)O1 (stereo partly specified),18%
16,O=c1[nH]c(=O)[nH]c(=O)[nH]1,104%
17,O=CC1(c2ccccc2)CCN(Cc2ccccc2)CC1,97.8%
18,CC(=O)c1cccc(S(=O)(=O)F)c1,76.1%
19,CC(=O)Nc1nc2c(s1)C1=CC[C@H]3[C@@H]4CC[C@H](OC(C)=O)[C@@]4(C)CC[C@@H]3[C@@]1(C)CC2,21.5%
20,ClC1OC(Cl)(Cl)C(Cl)(Cl)OC1(Cl)Cl (stereo unspecified),95%

# System: RPMI-8226 leukemia
# Assay: as above
# Settings: 10 µM unless noted
row,SMILES,growth
1,[N-]=[N+]=CC(=O)CCC(=O)C=[N+]=[N-],119%
2,O=[N+]([O-])c1ccc2scc3c4ccccc4nc-3c2c1,-29.5% (active)
3,Cc1cc(NC(=O)NCCCOc2ccc(N3C(N)=NC(N)=NC3(C)C)cc2Cl)ccc1S(=O)(=O)F,36.6%
4,Cn1cc(C(=O)C[n+]2ccccc2)c2ccccc21,98.2%
5,C[C@]12CCC(=O)C[C@@H]1CC[C@@H]1[C@@H]2CC[C@]2(C)[C@@H](OC(=O)N(CCCl)N=O)CC[C@@H]12,17.4%
6,NC1CN2CCC1CC2 (stereo unspecified),96.4%
7,O=C1NC(=O)C(=C/C=C/c2ccccc2)C(=O)N1,-20.4% (active)
8,c1ccc(CCN2CCCCC2)nc1,94.3%
9,Cc1cc(Br)c([N+](=O)[O-])cc1[N+](=O)[O-],120%
10,CCOC(=O)C1C(C=C(C)C)C1(C)C (stereo unspecified),96.9%
11,CC(C)c1cccc(C(C)C)c1O,101% and 100%
12,N#CC(C#N)=C(C#N)C#N,101%
13,CC(C)CCC1C(=O)NC(=O)NC1=O,113%
14,COc1ccc(N)cc1N,90.1%
15,C[C@H](O)CCC(=O)c1ccoc1,97.8%
16,CCCCCCCCCCCCCCCCCC1OCC(COC(=O)O[C@@H](C(=O)O[C@H]2C[C@@]3(O)[C@@H](OC(=O)c4ccccc4)[C@@H]4[C@]5(OC(C)=O)CO[C@@H]5C[C@H](O)[C@@]4(C)C(=O)[C@H](OC(C)=O)C(=C2C)C3(C)C)[C@@H](NC(=O)c2ccccc2)c2ccccc2)O1 (stereo partly specified),4.08% (active)
17,O=c1[nH]c(=O)[nH]c(=O)[nH]1,60.1%
18,CC(=O)c1cccc(S(=O)(=O)F)c1,101%
19,CC(=O)Nc1nc2c(s1)C1=CC[C@H]3[C@@H]4CC[C@H](OC(C)=O)[C@@]4(C)CC[C@@H]3[C@@]1(C)CC2,30.8%
20,CC1=CC(=O)CCC12CCOC2=O (stereo unspecified),88.3%
21,CN(C)C(=S)SSC(=S)N(C)C,85.6% and 70%
22,COc1ccc(N)cc1OC,104%
